Data from PubChem BioAssay (NCI).
This is part of a sample that, as a whole, favours compounds with a hit. Of some 83,000 tested, about 20% had one in any assay.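 Single-concentration screen, 48 h exposure, 96-well plates. Endpoint: percent growth. Below 10 = active.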 A number with no mark means an inactive call. Calls of active or inactive are those of the source.

tested on: HOP-92 NSCLC; experiment: NCI-60 one-dose screen, 48 h (100 = growth as untreated, 0 = no growth, -100 = all killed); settings: 10 µM unless noted
Procedure: Growth inhibition of the HOP-92 human Non-Small Cell Lung tumor cell line is measured as a screen for anti-cancer activity. Cells are grown in 96 well plates and exposed to the test compound for 48 hours. Compounds are tested at a single concentration, which is 10^-5 M for most compounds. The reported endpoint is percent growth (GI% or GIPRCNT), where numbers from 0 - 100% represent growth inhibition, and numbers from -100% - 0 represent cell death. For example, a value of 40 represents 60% growth inhibition. A value of 0 means no net growth occurred over the course of the experiment. A value of -40 indicates 40% of cells at the beginning of the experiment died by the end of the experiment. A value of -100 means all cells are dead at the end of the experiment.
NCI-60 Human Tumor Cell Lines Screen was performed using the standard one-dose NCI protocol, which is described in more detail at https://dtp.cancer.gov/discovery_development/nci-60/default.htm.
Compounds with GIPRCNT values below 10 were considered active. Activity score was based on GIPRCNT using the following formula: […]
Score is 0 for GIPRCNT values of 100 or above, 50 for GIPRCNT values of 0, and 100 for GIPRCNT values of -100.

| SMILES | growth |
| --- | --- |
| Cc1ccc(-n2c(-c3cc4ccccc4nc3Cl)noc2=O)cc1 | 70.6% |
| O=C(c1ccc(OCCN2CCOCC2)cc1)C1[C@H](c2ccc(Cl)cc2)[C@@H](c2ccccc2)NC12C(=O)Nc1ccc(Cl)cc12 (stereo not given in full) | -11.8% (active) |
| C#CCOc1cc(N(CC)CC)ccc1C(C(=O)NC(C)(C)C)N(C(=O)C1CCc2cc(F)ccc2O1)c1ccc(F)c(Cl)c1 (stereo not given) | 48.2% |
| O=C1Nc2cc(Cl)ccc2/C1=C/c1cccc(OCc2ccccn2)c1 | -3.65% (active) |
| COCOc1cc2c(=O)c(C)c(C(=O)N[C@@H](Cc3ccccc3)C(O)C(=O)NCc3ccccc3)oc2cc1OC (stereo not given in full) | 27.8% |
| N#Cc1c(NCc2ccccc2)n[nH]c1Nc1ccccc1 | 62.3% |
| COc1ccc(C2=NN(c3ccccc3)C(c3ccc(OCc4ccccc4)c(OC)c3)C2)cc1OC (stereo not given) | 105% |
| Cc1cc(C)cc(C(=O)Nc2cccc(-c3cn(-c4ccc(S(N)(=O)=O)cc4)nn3)c2)c1 | -56.2% (active) |
| CCCCSc1nc(NCCc2c[nH]c3ccccc23)c(C#N)c(-c2ccc(F)cc2)n1 | 55.7% |
| CCN(CC)C(=O)N/C(N)=N/c1nc2ccccc2s1 | 72.2% |
| CN(C)c1ccnc(CNCCSC2(c3ccccc3)c3ccccc3C=Cc3ccccc32)c1 | -17.2% (active) |
| CCCCSc1nc(NCCc2c[nH]c3ccccc23)c(C#N)c(-c2ccccc2)n1 | -1.67% (active) |
| C=C1CCC2C3(C)COC(c4cc(F)cc(F)c4)OC3CCC2(C)C1CC(O)C1=CCOC1=O (stereo not given) | 46.2% |
| CC1=C(C(=O)c2ccccc2)C(c2cccc(Cl)c2Cl)n2c(nc3ccccc32)N1 (stereo not given) | 18% |
| COc1cc2oc(-c3cccc(NC(=O)[C@H](Cc4ccccc4)NC(=O)OC(C)(C)C)c3)cc(=O)c2c(OC)c1OC | 61.7% |
| COc1ccc2[nH]cc(-c3nc(N)nnc3-c3cn(C)c4ncccc34)c2c1 | 81.2% |
| C=C1CCC2C3(C)COC(c4cccc(F)c4)OC3CCC2(C)C1C/C=C1/C(=O)OCC1O (stereo not given) | -6.12% (active) |
| O=C(/C=C/c1ccc(-c2ccccc2)cc1)c1nc2ccccc2n1Cc1ccc(F)cc1 | 35.4% |
| Nc1nc(-c2ccccc2)c(N=Nc2ccc([N+](=O)[O-])cc2Cl)s1 | 41.1% |
| CC1=C(C(=O)c2ccccc2)C(c2cccc3ccccc23)n2c(nc3ccccc32)N1 (stereo not given) | 60.4% |

| SMILES | growth |
| --- | --- |
| CSc1ccc(NC(=O)c2ccc3nn(/C(C#N)=C/c4ccccn4)nc3c2)cc1 | -33.9% (active) |
| NC(=S)Nc1cccc(NC(N)=S)c1 | 105% |
| COCOc1cc2oc(C(=O)N[C@@H](Cc3ccccc3)C(O)C(=O)NCc3ccccc3)c(C)c(=O)c2cc1OCOC (stereo not given in full) | 14.4% |
| CC(=O)N1CCN(Cc2ccc3c(NNC(=O)c4cnccn4)nc4cc(F)ccc4n23)CC1 | 56.1% |
| COc1cc(-c2ccc(/C=N/NC(=O)c3[nH]c4ccc(Br)cc4c3-c3ccccc3)s2)cc(OC)c1OC | 69.7% |
| O=C(COc1ccc(NC(=O)Nc2ccc(Cl)c(Cl)c2)cc1)N=Nc1c(O)[nH]c2ccc(Cl)cc12 | -30.5% (active) |
| Cc1c(C(=O)NNC(=O)Nc2ccc(Cl)cc2)nnn1-c1ccc(Br)cc1 | 92.8% |
| C/C(=N\N=C1/C(=O)Nc2ccccc21)c1ccc2c(c1)Nc1ccccc1S2 | 82.7% |
| CCCSc1nc(NCCc2c[nH]c3ccccc23)c(C#N)c(-c2ccccc2)n1 | 78.9% |
| CCOc1ccc(-c2c(C#N)c(-c3ccc(Cl)cc3)nc3n[nH]c(-c4ccc(Cl)cc4)c23)cc1OC | 36.7% |
| CC1=C(C(=O)OC(C)C)C(c2cccc(O)c2)NC(=S)N1 (stereo not given) | 110% |
| CC1(C)CC[C@]2(C(=O)O)CC[C@]3(C)C(=CCC4[C@@]5(C)C[C@@H](O)[C@@H]6OC(c7ccc(F)cc7)OC[C@@]6(C)C5CC[C@]43C)C2C1 (stereo not given in full) | 1.62% (active) |
| Cc1ccc(NC(=O)[C@]23CCC(C)(C)CC2C2=CCC4[C@@]5(C)C[C@@H](O)[C@H](O)[C@@](C)(CO)C5CC[C@@]4(C)[C@]2(C)CC3)cc1 (stereo not given in full) | -19.6% (active) |
| COc1ccc(NC(=O)c2sc3nc(C(C)C)ccc3c2N)cc1 | 61.4% |
| O=C(COc1ccc(NC(=O)Nc2ccc(Cl)c(Cl)c2)cc1)N=Nc1c(O)[nH]c2ccccc12 | -41% (active) |
| Cn1cc(-c2nc(N)nnc2-c2c[nH]c3ccc(F)cc23)c2cc(Br)cnc21 | -6.31% (active) |
| CCOC(=O)/C=C/c1cccc2c1C(=O)NC(C)(c1cc3cc(Br)ccc3oc1=O)N2 (stereo not given) | 40.2% |
| Cc1cc(=O)oc2cc(OCCCCOc3ccc(/C=C/C(=O)Nc4ccccc4N)cc3)ccc12 | 83% |
| N#Cc1c(-c2ccc(Br)cc2)nc2n[nH]c(-c3ccc(Br)cc3)c2c1-c1ccc(F)cc1 | 112% |
| O=C1NC(=O)/C(=C/c2ccccc2OCc2cc3ccccc3nc2Cl)S1 | 56.8% |
